Source: PubChem BioAssay AID1463 (National Center for Advancing Translational Sciences (NCATS), 2008)
The whole screen tested about 280,000 compounds, of which about 2,600 (0.93%) were called active. Roughly 8% stayed inconclusive and do not appear here. Calls follow the shape of the dose curve; as a rule, active = well fitted curve in the direction sought with a large enough effect; inconclusive = small, poorly fitted or top-dose-only effect; inactive = flat fitted curve, though single readings scatter. The list comes from a sample in which actives are over-represented; it also holds similar structures and randomly drawn compounds. Entries that show only a call come without a potency.

Assay: Counterscreen qHTS for Inhibitors of Tau Fibril Formation, Fluorescence Polarization; also: nearly all actives have a fitted effect of over 55% in size
Conditions: tau K18 P301L (four-repeat tau fragment) Alexa594 fluorescence, heparin fibrillization; series mostly up to 57.7 µM
Outline: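 Human K18 P301L tau (15 uM unlabeled plus 0.24 uM Alexa 594-labeled, final) in 100 mM sodium acetate pH 7 was mixed with compound and 20 uM heparin and incubated 6 hr at 37 C.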
Potency is read from the fitted curve at half-maximal effect; tags tell the direction and shape of the fitted curve or compound fluorescence and quenching.

Structure (SMILES)	Potency
CCOc1ccccc1CNC(=O)Nc1cn(CC(C)C)c(=O)c2ccccc12	inactive
COc1ccccc1Nc1ncnc2c1oc1ccccc12	inactive
CCn1cc2nc(SCc3cccc(F)c3)n(CCc3ccccc3)c(=O)c2n1	inactive
Cc1cc2c(cc1C)C(c1cccc(OC(C)C)c1)CC(=O)N2 (stereo not drawn)	inactive
O=C(O)c1ccc2c(c1)N(Cc1ccc(F)cc1)C(=O)c1ccccc1S2=O (stereo not drawn)	inactive
Cc1ccc2onc(CC(=O)N3CCN(c4ccc(Cl)cc4)CC3)c2c1	inactive
COc1ccc(C2CC(=O)Nc3cc(C)c(C)cc32)c(OC)c1OC (stereo not drawn)	inactive
O=C(NCc1ccccc1)c1cccc(NC(=O)N2CCSc3ncccc32)c1	inactive
O=c1cc(O)nc(SCc2ccccc2Cl)[nH]1	inactive
CCOc1cc(CNC(=O)c2sc3ncnc(N(C)C4CCCCC4)c3c2C)ccc1OC	inactive
Cn1c(=O)c2c(ncn2CC(=O)Nc2cccc(C(F)(F)F)c2)n(C)c1=O	inactive
COc1ccc(/C=N/NC(=O)Nc2ccc3nsnc3c2)c(OC)c1	inactive
Cc1ccc(C)c2sc(NC(=O)c3ccc(S(=O)(=O)N4CCCC4)cc3)nc12	inactive
Cc1nc(C)c(-c2csc(NCCc3ccccc3)n2)s1	inactive
Cc1ccc(Cl)cc1NC(=O)CCS(=O)(=O)c1ccc(Br)s1	inactive
O=c1[nH]c(N2CCN(Cc3ccc4c(c3)OCO4)CC2)nc2c1CCCC2	inactive
CCOC(=O)c1c(NC(=O)C(C)Sc2c[nH]c3ccccc23)sc2c1CCC2 (stereo not drawn)	7.94 µM [quencher] (active)
COc1cc(/C=N/Nc2nc3ccccc3s2)ccc1O	12.6 µM [quencher] (active)
COc1ccc(/C=N/NC(=O)c2ccncc2)cc1CN1CCCc2ccccc21	14.1 µM [quencher] (active)
CCN(CC)c1ccc(/C=N/Nc2nc(C)cc(C)n2)c(O)c1	inactive
COc1ccc(/C=N/NC(=O)c2cccc(C(F)(F)F)c2)cc1	inactive
COc1ccc(-c2c(C)cc3oc(=O)cc(-c4ccccc4)c3c2C)cc1F	inactive
CC(C)(C)c1ccc(C(=O)NCC(c2ccc(Cl)cc2)N2CCOCC2)cc1 (stereo not drawn)	inactive
O=C(NNc1c2ccccc2nc2ccccc12)c1cc2ccccc2cc1O	4.47 µM [quencher] (active)
CC(NC(=O)c1cc(Sc2ccc(F)cc2F)nc2ccccc12)c1ccccc1 (stereo not drawn)	inactive

Structure (SMILES)	Potency
COc1ccc2nc(Nc3nc4cc5c(cc4s3)OCCO5)sc2c1	7.08 µM [quencher] (active)
Cc1c(NC(=O)C(C)(C)C)cccc1-c1nc2ccccc2s1	inactive
CCOC(=O)c1c(NC(=S)Nc2ccccc2C)sc2c1CCC2	inactive
Fc1ccc(C(Nc2ccc(Cl)c(C(F)(F)F)c2)c2nnc(-c3ccccc3)o2)cc1 (stereo not drawn)	inactive
CCOc1ccc(-c2nc(N)ncc2-c2ccccc2OC)c(O)c1	inactive
Cc1cccc(NC(=O)c2ccc(F)c(S(=O)(=O)N(C)C3CCCCC3)c2)c1	inactive
NNc1nc2c(Cl)cccc2s1	15.8 µM [quencher] (active)
O=c1c(-c2ccccc2)coc2cc(O)ccc12	inactive
Cc1ccc(Nc2ccc3cc(S(=O)(=O)N4CCCCC4)ccc3n2)cc1F	7.08 µM [quencher] (active)
COc1cccc2sc(Nc3nc(C)c(C(C)=O)s3)nc12	inactive
Cc1cc(C)cc(-n2ccnc2SCC(=O)Nc2nc3ccccc3s2)c1	inactive
O=C(Nc1cccc(Cl)c1)Nc1ccccc1NS(=O)(=O)c1cccs1	11.2 µM [quencher] (active)
CC1=C(C(=O)OCC(C)C)C(c2ccc(OCc3ccccc3)cc2)N2C(=O)CCSC2=N1 (stereo not drawn)	inactive
Cc1ccccc1Nc1nn2c(=O)c3ccc(C(=O)NCCc4ccc(Cl)cc4)cc3nc2s1	inactive
COc1ccccc1-c1ccnc2[nH]n(-c3ccccc3)c(=O)c12	inactive
CN=c1scc(-c2cc(OC)ccc2OC)n1/N=C/c1c(C)[nH]c2ccccc12	12.6 µM [quencher] (active)
COc1ccccc1Oc1nc(-c2cccnc2)nc2ccccc12	inactive
Cc1[nH]c2ccccc2c1CCN(Cc1cccs1)C(=S)NC(C)(C)C	inactive
COc1ccc(-c2nc3scc(CCNS(=O)(=O)c4cc(F)ccc4OC)n3n2)cc1OC	inactive
COc1ccc(N2CCN(S(=O)(=O)c3ccc(-c4coc(C)n4)cc3)CC2)cc1	inactive
CC(C)Cn1c(C2CC(=O)N(c3ccccc3Cl)C2)nc2ccccc21 (stereo not drawn)	inactive
COc1ncnc2sc3c(c12)CCCC3	inactive
O=C1c2ccccc2C(=O)N1CCCc1nc(-c2ccccc2)no1	inactive
CCOC(=O)c1c(C)[nH]c(CCC(=O)NCCCN2CCN(c3cc(C)ccc3C)CC2)c1C	inactive
COc1ccc(N2CCN(c3ccc([N+](=O)[O-])cc3Cl)CC2)cc1	inactive

Structure (SMILES)	Potency
COc1ccc(CCNC(=O)c2ccc3c(c2)sc2nc(-c4ccc(C)cc4)cn23)cc1OC	inactive
COc1ccccc1CN1CCC(CNC(=O)c2cnn(-c3ccccc3Cl)c2C2CCN(C(=O)OC(C)(C)C)CC2)CC1	inactive
CCN(C(=O)CSc1nnc(C)n2c1cc1occc12)c1ccccc1	inactive
CCOc1cc(C2C(C(=O)OC)=C(C)NC3=C2C(=O)c2ccccc23)ccc1O (stereo not drawn)	17.8 µM [quencher] (active)
Cn1c(C(=O)N2CCC(C(=O)N3CCN(c4ccccc4)CC3)CC2)cc2sccc21	inactive
CN(c1ccc(OCC(=O)OCC(=O)Nc2cccc([N+](=O)[O-])c2)cc1)S(=O)(=O)c1ccc(F)cc1	10 µM [quencher] (active)
Cc1cc(C)c2oc(-c3cccc(NC(=O)c4cccc(F)c4)c3C)nc2c1	inactive
Cc1ccc(-c2csc(-c3cc(C)on3)n2)cc1	inactive
CCN(CCCNC(=O)c1cc2c(=O)n(CC)c3ccccc3c2s1)Cc1ccccc1	inactive
Cc1ccccc1CNC(=O)c1ccc(NC(=O)N2CCCCc3ccccc32)cc1	inactive
CCOc1ccccc1N(C)C(=O)c1cc2c(s1)-c1ccccc1OC2	inactive
COc1ccc(OC)c(NC(=O)CCN2CCC(C)CC2)c1	inactive
COC(=O)CCc1sc(Nc2ccc(Br)cc2)nc1-c1ccc(OC)cc1	8.91 µM [quencher] (active)
Oc1ccc2ccccc2c1C=Nc1ccccc1	inactive
CCCN(C(=O)Cn1ncc2c([nH]c3ccc(C)cc32)c1=O)c1ccccc1C	inactive
CCn1c2ccccc2c2cc(NC(=O)Nc3ccc([N+](=O)[O-])cc3C)ccc21	8.91 µM [quencher] (active)
Cc1ccc(Oc2c(C(F)(F)F)oc3c(CN4CCCCC4)c(O)ccc3c2=O)cc1	inactive
Oc1ccc(/C=N/Nc2nc(-c3ccccc3F)nc3ccccc23)c(O)c1	5.01 µM [quencher] (active)
CCCOc1ccc(-c2cccc(NS(=O)(=O)c3ccccc3)c2)nn1	inactive
Cc1ccccc1CSc1nc2c([nH]c3ccccc32)c(=O)n1C	inactive
O=C(N/N=C/c1ccc([N+](=O)[O-])cc1)C(=O)N1CCCC1	inactive
COc1ccc(C(=O)Nc2ccc3nc(N4CCCCC4)cc(C)c3c2)cc1OC	10 µM [quencher] (active)
CN1CCN(c2ccc(S(=O)(=O)Nc3ccccc3)cc2[N+](=O)[O-])CC1	inactive
COc1ccc(NC(=O)CSc2nccn2C2CCCC2)cc1OC	inactive
Cc1cc(C)c(/C=C/c2onc(C)c2S(=O)(=O)N2CCC(C(=O)Nc3ccc(Cl)cc3C)CC2)c(C)c1	inactive

Structure (SMILES)	Potency
O=C(Nc1ccccc1F)C(c1ccccc1)N1Cc2ccccc2C1=O (stereo not drawn)	inactive
CCc1ccccc1NS(=O)(=O)c1ccc2nc(-c3ccccc3)[nH]c2c1	inactive
Cc1ccccc1CNC(=O)c1cccc(NC(=O)c2nsc3ccccc23)c1	inactive
COc1ccc(S(=O)(=O)c2c(Nc3ccc(C)cc3)sc(C(=O)c3ccc(C)cc3)c2N)cc1	inactive
CCc1ccc(NC(=O)c2cnc3c(-c4ccccc4)c(C)nn3c2C)cc1	inactive
COc1ccc(/C=N/NC(=O)c2ccc(Cl)cc2)cc1COC(C)=O	inactive
O=C(Nc1ccccc1)Nc1nc2ccccc2s1	inactive
COc1cccc(C(=O)Nc2nc3ccc(S(C)(=O)=O)cc3s2)c1	inactive
CCCNC(=O)C1CCC(Cn2c(=O)c3sccc3n(Cc3ccccc3F)c2=O)CC1 (stereo not drawn)	inactive
Fc1ccc(CSc2nc(NCc3ccccc3)c3ccccc3n2)cc1	inactive
Cc1ccc(Oc2cc(NC(=O)CCCn3nc(C)c([N+](=O)[O-])c3C)cc([N+](=O)[O-])c2)cc1	4.47 µM [quencher] (active)
COc1ccccc1Nc1c2c(nc3ccc(NC(=O)/C=C/c4cc(OC)c(OC)c(OC)c4)cc13)CCCC2	10 µM [quencher] (active)
CC(C)=CCc1c(O)c(CC=C(C)C)c2occ(-c3ccc(O)cc3)c(=O)c2c1O	15.8 µM [quencher] (active)
COc1ccc(-c2nnc(SCC(=O)Nc3ccc(C(C)C)cc3)nc2-c2ccc(OC)c(OC)c2)cc1OC	inactive
O=C(Nc1cccc(Cl)c1)OCc1ccccn1	inactive
CCOC(=O)c1c(S(=O)(=O)NCC(=O)Nc2ccc(Cl)c(C(F)(F)F)c2)c(C)n(C)c1C	inactive
Oc1ccc(-c2nc3ccc(Cl)cn3c2Nc2ccc3c(c2)OCO3)cc1	inactive
Nc1cccc(-c2cc(-c3ccccc3)nc(-c3cccc(N)c3)n2)c1	2.51 µM [quencher] (active)
CN(C)c1cccc(C(=O)Nc2nc3ccc(S(=O)(=O)NC(C)(C)C)cc3s2)c1	inactive
COc1ccc(CCNC(=O)c2ccc(-n3c(C)cc4c3CCCC4)cc2)cc1OC	inactive
CN(C)c1cc2c(Nc3ccc4c(cnn4Cc4ccccc4)c3)ncnc2cn1	7.08 µM [quencher] (active)
COc1ccc2c(c1OC)C(=O)c1ccccc1C2=O	inactive
CNC(=O)c1ccc2nc(NC(C)=O)sc2c1	inactive
